Screening data as filed in PubChem.
hcDAF-12 act: activators of H. contortus DAF-12 nuclear receptor; HEK293 hcDAF-12 lit1-tk-luc reporter, luminescence; 0% DMSO, 100% Δ7-dafachronic acid; activation, % at 6.8 µM; actives 1.4% (n = 370,000); AID 652067;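 active = activation above the mean of all tested compounds plus 3 SD, cut at about 5.5% in these data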;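 also: 100% = response to 3 µM Δ7-dafachronic acid high control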
DAX1 inh-1: inhibits human nuclear receptor DAX1 | AID 504766 | actives 0.99% (n = 340,000) | inhibition, % at 6.75 µM | HEK293 Gal4-DAX1 luciferase reporter, luminescence;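 active = inhibition above the mean over all tested compounds plus 3 SD, cut at about 4.2% in these data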;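 also: 0% = DAX1-transfected cells with DMSO and 100% = empty-vector control cells with DMSO; inhibition shows as a rise in luminescence from relieved DAX1 repression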
DAX1 inh-2: inhibitors of DAX1 repression of SF-1 activated StAR promoter. inhibition, % at 6.8 µM. actives 1.1% (n = 370,000). HEK293T StAR-luciferase reporter, SF-1/DAX-1 repression relief;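 active = inhibition above the mean over all tested compounds plus 3 SD, cut at about 3.6% in these data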;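 also: 0% = DAX-1 cells with DMSO and 100% = cells lacking DAX-1 with DMSO; higher inhibition means more luminescence from relief of DAX-1 repression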
ssDAF12 agonist: activates DAF-12 receptor from parasite S. stercoralis | activation, % at 6.8 µM | actives 1% (n = 370,000) | AID 652126 | HEK293 ssDAF-12/GRIP1 lit1-tk-luc reporter, luminescence; % of 3 µM dafachronic acid response;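 active = activation above the mean over all tested compounds plus 3 SD, cut at about 0.9% in these data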;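 also: 0% = DMSO-only wells and 100% = 3 µM delta7-dafachronic acid wells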
hgDAF12 agonist: activates the H. glycines DAF-12 receptor ligand-binding domain | HEK293 GAL4-hgDAF12 UAS-luciferase reporter, agonist luminescence; normalized to butyrate control | activation, % at 6.8 µM | actives 1.8% (n = 370,000) | AID 687014;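 active = activation above a cutoff set at the mean of all screened compounds plus 3 SD, cut at about 10% in these data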;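 also: 0% = DMSO wells and 100% = sodium butyrate wells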
NR1D1 modulator: Rev-erb alpha (human) modulation; P20393; Rev-erbα–FITC-DNA binding, fluorescence polarization, 90 min; activity, % at 10 µM; actives 0.79% (n = 370,000);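 active = activity above about 14%, limit read from the data; passing the limit was not always enough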;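 also: 0% = DMSO wells with 35 nM protein and 100% = DMSO wells with 750 nM protein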
Target sequence (P20393 whole entry, looked up): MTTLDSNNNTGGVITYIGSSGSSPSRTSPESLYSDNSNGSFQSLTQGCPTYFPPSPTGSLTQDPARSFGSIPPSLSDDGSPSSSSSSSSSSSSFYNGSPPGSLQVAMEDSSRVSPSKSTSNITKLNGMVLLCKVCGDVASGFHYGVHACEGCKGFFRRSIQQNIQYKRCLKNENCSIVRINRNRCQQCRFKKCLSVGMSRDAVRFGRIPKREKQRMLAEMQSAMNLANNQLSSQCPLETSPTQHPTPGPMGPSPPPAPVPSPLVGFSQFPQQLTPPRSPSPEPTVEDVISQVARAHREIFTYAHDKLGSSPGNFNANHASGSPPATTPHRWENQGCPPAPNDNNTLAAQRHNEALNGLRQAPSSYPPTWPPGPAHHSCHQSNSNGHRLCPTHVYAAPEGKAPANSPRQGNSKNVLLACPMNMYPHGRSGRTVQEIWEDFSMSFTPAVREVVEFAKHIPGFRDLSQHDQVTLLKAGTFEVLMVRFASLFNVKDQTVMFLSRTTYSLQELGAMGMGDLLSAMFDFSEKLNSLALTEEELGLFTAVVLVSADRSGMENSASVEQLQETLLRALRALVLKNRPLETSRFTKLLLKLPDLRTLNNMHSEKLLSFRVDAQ
Active calls of the source: *; x = not tested or not shown. This is a sample that favours compounds with a hit; in the whole collection about 4.8% have one here.

SMILES | hcDAF-12 act | DAX1 inh-1 | DAX1 inh-2 | ssDAF12 agonist | hgDAF12 agonist | NR1D1 modulator
Cc1ccc(/C=N/OC(=O)c2c(C)noc2-c2snnc2C)cc1 | 0 | 5.7* | 0 | -1 | 0 | -1
COc1ccc(C(=O)Nc2nc3ccccc3s2)c(OC)c1 | -9 | -7 | -2 | -4 | -19 | 14
COC(=O)N1C[C@H](OC)[C@H]2C[C@@H]1c1ccccc1O2 | -2 | x | 1 | -1 | 0 | -6
CC(OC(=O)c1cccnc1SCc1cc(=O)n2ccccc2n1)c1ccccn1 (stereo not given) | 3 | 1 | 0 | -1 | -1 | 2
O=C(CN1C(=O)NC(Cc2ccccc2)C1=O)Nc1ccc(F)cc1 (stereo not given) | -2 | 4.5* | 0 | -1 | 0 | -1
COC(=O)c1nc(-c2ccccc2)oc1N(C)C | 0 | 1 | 0 | -2 | 0 | -3
Cc1ccc([C@H](C)NC(=O)C2=C(N)N(S(=O)(=O)c3ccc(C)cc3)C(C(=O)c3ccccc3)C2c2ccccc2Cl)cc1 (stereo not given in full) | -2 | x | x | -2 | -4 | -2
O=C(Nc1ccc(F)c(F)c1)c1cc(S(=O)(=O)N2CCN(c3ccccn3)CC2)ccc1F | -3 | -2 | -1 | -2 | 0 | -1
COc1ccc(C(=O)NC(=S)N2CCCc3ccccc32)cc1OC | 0 | 0 | 0 | -1 | -4 | 0
CC(C)(CCl)C(=O)Nc1ccc(C(F)(F)F)cc1 | -1 | -1 | 0 | 1.1* | 3 | 1
COCCNC(=O)CN(C(=O)Cn1nnc2ccccc21)c1ccc(C)cc1 | 1 | 4.5* | 1 | 0 | -3 | 5
Cc1c[nH]c2cccc(-c3cc4ccccc4o3)c12 | 2 | x | 0 | 0 | 4 | -3
Cc1ccc(-c2ccc(/C=N/O)o2)cc1[N+](=O)[O-] | 0 | -2 | 0 | -2 | 13* | -3
COc1ccccc1NC(=O)Cc1cccc2ccccc12 | -2 | -1 | 0 | -1 | -2 | 12
Cc1cc(-c2nn3c(C)nnc3s2)ccc1NC(=O)C(C)(C)C | 5 | 1 | 3 | 0 | 12* | -2
O=C(Nc1ccc(Cl)cc1)c1cccs1 | 0 | 0 | 0 | -1 | 12* | 0
COc1ccc(NC(=O)Nc2nnc(-c3cccs3)s2)cc1 | 2 | 1 | 1 | -1 | 4 | -7
Cn1cc(C(=O)N/N=C/C2=C(N3CCOCC3)C(=C/c3ccc([N+](=O)[O-])cc3)/CC2)ccc1=O | 0 | -1 | 0 | -1 | 12* | 0
COC(=O)[C@@]1(C(C)C)N=C(c2cc(OC)c(OC)c(OC)c2)[C@]2(O1)C(=O)N(Cc1cn(Cc3ccccc3)nn1)c1ccc(F)cc12 | -3 | x | 0 | -2 | 0 | -2
COCCNC(=O)C1(C)C=CC2(CCCCC2)N1C(=O)c1ccccc1 (stereo not given) | 0 | 4.7* | 0 | -1 | 2 | 1
CCSc1n[nH]c(=O)n1C | 1 | x | -1 | -1 | 1 | 3
CCN(CC)C(=O)CSc1ncnc2c(-c3cccs3)nsc12 | 2 | 1 | 1 | 0.9* | 2 | -26
O=C(O)c1cccc2c1C(=O)N(Cc1ccccc1)C2 | -1 | 0 | 1 | 1.2* | 1 | -1
Cc1cc(C)cc(NC(=O)c2ccc(CSc3nnc(C)s3)cc2)c1 | 0 | -1 | 1 | -1 | 4 | 5
CC(=O)n1cc(C2C(=O)CC(C)(C)CC2=O)c2ccccc21 | 6.3* | 2 | 2 | 1.4* | -1 | -1
SMILES | hcDAF-12 act | DAX1 inh-1 | DAX1 inh-2 | ssDAF12 agonist | hgDAF12 agonist | NR1D1 modulator
CC(=O)Nc1ccc(CCc2nc3ccccc3[nH]2)cc1 | 1 | 1 | 0 | -1 | -2 | -1
CCCCn1c(N)c(N(CC(C)C)C(=O)CSc2ccccc2C)c(=O)[nH]c1=O | -2 | -1 | 1 | -1 | 1 | 4
Cc1cc(NC(=O)c2ccc(Cl)cc2)no1 | 1 | 2 | 3 | -1 | 11* | -3
Cc1ccc2[nH]cc(S(=O)(=O)c3ccc(F)cc3)c(=O)c2c1 | -2 | -2 | -1 | -1 | -4 | 3
N#CC1CCN(c2nc(-c3ccc(Br)cc3)cs2)CC1 | -1 | x | x | -1 | 9 | 3
Cc1ccc(C(=O)N2CCC(C(=O)NC3CCCC3)CC2)cc1 | 0 | 4.3* | 0 | 0 | -1 | 3
